MEX-5 binding – C. elegans MEX-5 TCR-2 RNA binding activity | actives 0.38% (n = 300,000) | Q9XUB2 | activity score (negative = inhibition of binding), % at 10 µM | AID 1832 | MEX-5/FITC-TCR2 RNA binding, fluorescence polarization; stronger effect = lower value;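 active = inhibition past about -25% in most replicates, and total fluorescence under double the plate's negative control median, limit read from the data; inconclusive = replicates evenly split on the limit, or fluorescence at least double controls; inactive = too little inhibition in most replicates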
Target sequence (Q9XUB2 whole entry, looked up): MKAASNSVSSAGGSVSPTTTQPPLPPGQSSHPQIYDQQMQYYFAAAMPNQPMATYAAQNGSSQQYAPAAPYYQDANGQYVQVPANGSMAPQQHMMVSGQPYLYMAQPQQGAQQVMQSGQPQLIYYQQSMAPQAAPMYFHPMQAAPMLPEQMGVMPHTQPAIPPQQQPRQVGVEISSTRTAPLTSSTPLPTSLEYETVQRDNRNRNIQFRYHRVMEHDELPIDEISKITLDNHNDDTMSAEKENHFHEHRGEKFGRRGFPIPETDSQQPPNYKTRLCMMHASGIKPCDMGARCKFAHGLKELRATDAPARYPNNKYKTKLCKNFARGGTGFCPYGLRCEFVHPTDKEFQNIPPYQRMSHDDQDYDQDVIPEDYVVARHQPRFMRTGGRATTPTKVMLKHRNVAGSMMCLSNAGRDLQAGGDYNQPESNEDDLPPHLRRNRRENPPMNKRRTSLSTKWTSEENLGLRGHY
Yeast superoxide – yeast age-related superoxide inhibition as caloric restriction mimetic | S. cerevisiae aged cells, superoxide DHE fluorescence; stronger effect = lower value | superoxide response (% of plate mean), % at 10 µM | actives 0.18% (n = 330,000) | AID 2690;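 active = superoxide response under a set limit, about three screen SD below normal, cut at about 65% in these data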;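 note: yeast aged for seven days with compound at 30 °C before DHE staining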
LANA-H2B inh – blocks KSHV LANA binding to histone H2A/H2B. cell-free LANA-H2A/H2B peptide, fluorescence polarization. AID 2629. inhibition, % (concentration not given with the values). actives 0.6% (n = 320,000). Q9QR71; in the data active = inhibition mostly above about 10%, no sharp cut-off; inactive = mostly below about 6.7%
MCL1-BIM inh – MCL1-BIM-BH3 interaction inhibition (human). Q07820. GST-MCL1 / FITC-Bim-BH3 fluorescence polarization. inhibition, % at 10.9 µM. actives 0.68% (n = 320,000). AID 2057;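 active = inhibition above the mean inhibition of all tested compounds plus 3 SD, set per campaign, cut at about 40% in these data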;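 note: higher means more loss of mP so more displacement of Bim peptide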
BCLXL inh – blocks human Bcl-xL binding to Bim BH3 peptide. Q07817. actives 0.7% (n = 320,000). inhibition, % at 10.9 µM. GST-Bcl-xL / FITC-Bim BH3 peptide fluorescence polarization. AID 2129;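 active = inhibition above the mean of all tested compounds plus 3 SD, cutoff set per campaign, cut at about 30% in these data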;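 note: inhibitors lower millipolarization by displacing the labeled peptide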
Target sequence (Q07817 whole entry, looked up): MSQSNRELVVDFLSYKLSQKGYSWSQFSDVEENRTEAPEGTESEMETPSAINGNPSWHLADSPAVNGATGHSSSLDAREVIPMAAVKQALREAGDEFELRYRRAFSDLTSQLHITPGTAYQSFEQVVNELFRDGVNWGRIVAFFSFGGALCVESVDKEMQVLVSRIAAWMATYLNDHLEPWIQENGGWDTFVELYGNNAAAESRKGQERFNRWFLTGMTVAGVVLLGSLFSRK
GLD-1 RNA inh – GLD-1-TGE RNA interaction inhibition (C. elegans); actives 0.44% (n = 320,000); inhibition, % at 5.96 µM; purified GLD-1 + fluorescein TGE RNA, fluorescence polarization; Q17339;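 active = percent inhibition above a per-plate cutoff, the plate mean of test compounds plus 3 SD, cut at about 30% in these data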
BCLXL inh confirm – counter-screen for MCL1 inhibitors: confirmation of human Bcl-xL inhibitors; shares compounds with MCL1-BIM inh; GST-Bcl-xL / FITC-Bim BH3 peptide FP binding; inhibition, % at 10.9 µM; actives 54% (n = 1,700); AID 2166;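 active = inhibition above a cutoff equal to the mean inhibition of all tested compounds plus 3 SD, cut at about 30% in these data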
MCL1 inh confirm – MCL1-BIM-BH3 interaction inhibition, confirmation; shares compounds with MCL1-BIM inh; GST-MCL1 / FITC-Bim-BH3 fluorescence polarization; inhibition, % at 10.9 µM; actives 61% (n = 1,700); AID 2168;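 active = inhibition above the average of all tested compounds plus 3 SD, cut at about 40% in these data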
A number is an active result. Rows were chosen to be rich in hits. Some 1.9% of all compounds tested hit in one or more screens of this group.

What do the screens show for `Cc1noc(C)c1NC(=O)N(C)C[C@H]1Oc2ccc(NC(=O)c3ccncc3)cc2C(=O)N([C@H](C)CO)C[C@@H]1C`?
Yeast superoxide: inactive; GLD-1 RNA inh: inactive

Results for C[C@]12CCC[C@H](O1)c1c(cc3c(c1O)C(=O)c1c(O)cc(O)cc1C3=O)O2 ?
MEX-5 binding: inactive; Yeast superoxide: inactive; LANA-H2B inh: inactive; MCL1-BIM inh: inactive; BCLXL inh: inactive; GLD-1 RNA inh: inactive

What do the screens show for `O=[n+]1c2c(n([O-])c3cc(F)c(N4CCCC4)cc31)CCC2`?
MEX-5 binding: inconclusive; Yeast superoxide: inactive; LANA-H2B inh: inactive; MCL1-BIM inh: active; BCLXL inh: 190.8; GLD-1 RNA inh: 161.4; BCLXL inh confirm: 185.9; MCL1 inh confirm: active

Results for CCOC(=O)C1CCN(C(=O)COC(=O)c2c(C)c(CC)nc3ccccc23)CC1 ?
Yeast superoxide: inactive; LANA-H2B inh: inactive; GLD-1 RNA inh: inactive

What do the screens show for `CC(C)(O)C#Cc1ccc(CNC[C@H]2O[C@@H](n3cnc4c(N)ncnc43)[C@H](O)[C@@H]2O)s1`?
Yeast superoxide: inactive

How did O=C(/C=C(\O)c1ccccc1)C(=O)NNC(=O)c1ccccc1[N+](=O)[O-] do in these assays?
MEX-5 binding: -48; Yeast superoxide: inactive; LANA-H2B inh: inactive; MCL1-BIM inh: inactive; BCLXL inh: inactive; GLD-1 RNA inh: inactive

Results for COCCn1cc(-c2csc(N)n2)c2ccccc21 ?
MEX-5 binding: inactive; Yeast superoxide: inactive; LANA-H2B inh: inactive; MCL1-BIM inh: 60.0; BCLXL inh: 54.1; GLD-1 RNA inh: inactive; BCLXL inh confirm: inactive; MCL1 inh confirm: inactive

Results for COc1cc2cc(CN(Cc3nnnn3Cc3ccco3)C3CCCCC3)c(=O)[nH]c2cc1OC ?
MEX-5 binding: inactive; Yeast superoxide: inactive; LANA-H2B inh: inactive; MCL1-BIM inh: 59.5; BCLXL inh: 46.6; GLD-1 RNA inh: inactive; BCLXL inh confirm: inactive; MCL1 inh confirm: inactive

Results for COc1ccc(Br)cc1C(=O)Nc1ccc(N2CCCC2)cc1 ?
MEX-5 binding: inactive; Yeast superoxide: inactive; LANA-H2B inh: inactive; MCL1-BIM inh: 45.9; BCLXL inh: inactive; GLD-1 RNA inh: inactive; BCLXL inh confirm: inactive; MCL1 inh confirm: inactive

Results for CC(=O)c1c2c3c(cccc3n(C)c1=O)C(=O)c1ccccc1-2 ?
MEX-5 binding: inactive; Yeast superoxide: inactive; LANA-H2B inh: inactive; MCL1-BIM inh: 96.1; BCLXL inh: 85.3; GLD-1 RNA inh: 67.0; BCLXL inh confirm: 128.8; MCL1 inh confirm: 151.8

What do the screens show for `COc1cc(NC(=O)c2noc3c2CCC3)c(OC)cc1Cl`?
MEX-5 binding: inactive; Yeast superoxide: inactive; LANA-H2B inh: inactive; MCL1-BIM inh: 50; BCLXL inh: inactive; GLD-1 RNA inh: inactive; BCLXL inh confirm: inactive; MCL1 inh confirm: 53

Results for Cc1cc(C)n2c(=O)c3ccc(Cl)cc3nc2c1C#N ?
MEX-5 binding: inactive; Yeast superoxide: inactive; LANA-H2B inh: inactive; MCL1-BIM inh: 51; BCLXL inh: inactive; GLD-1 RNA inh: inactive; BCLXL inh confirm: inactive; MCL1 inh confirm: inactive

What do the screens show for `Cc1ccc(NC(=O)c2cc3ccccc3oc2=N)cc1`?
MEX-5 binding: inactive; Yeast superoxide: inactive; LANA-H2B inh: inactive; MCL1-BIM inh: inactive; BCLXL inh: inactive; GLD-1 RNA inh: inactive

How did CN1CC2(Cc3c1ccc1ccccc31)C(=O)OC(C)(C)OC2=O do in these assays?
Yeast superoxide: inactive; LANA-H2B inh: inactive; MCL1-BIM inh: inactive; BCLXL inh: inactive; GLD-1 RNA inh: inactive

What do the screens show for `CCN(C(=O)CSc1nnc(SC)s1)c1c(N)n(Cc2ccccc2)c(=O)[nH]c1=O`?
Yeast superoxide: inactive; LANA-H2B inh: inactive; MCL1-BIM inh: 93; BCLXL inh: 84; GLD-1 RNA inh: 59; BCLXL inh confirm: inactive; MCL1 inh confirm: inactive

Results for O=C(O)CN1C(=O)/C(=C\C(Br)=C\c2ccccc2)SC1=S ?
MEX-5 binding: inactive; Yeast superoxide: inactive; LANA-H2B inh: inactive; MCL1-BIM inh: 43; BCLXL inh: inactive; GLD-1 RNA inh: inactive; BCLXL inh confirm: 33; MCL1 inh confirm: 47

Results for CC(C(=O)Nc1ccc(O)cc1C(=O)O)N1C(=O)/C(=C\c2cccs2)SC1=S (stereo unspecified) ?
MEX-5 binding: inactive; Yeast superoxide: inactive; LANA-H2B inh: inactive; MCL1-BIM inh: 58.4; BCLXL inh: inactive; GLD-1 RNA inh: inactive; BCLXL inh confirm: inactive; MCL1 inh confirm: inactive

How did C[C@@H](C(=O)Nc1nc2ccccc2s1)N1C(=O)C2CC=CCC2C1=O (stereo partly specified) do in these assays?
MEX-5 binding: inactive; Yeast superoxide: inactive; LANA-H2B inh: inactive; MCL1-BIM inh: inactive; BCLXL inh: inactive; GLD-1 RNA inh: inactive

What do the screens show for `CCOC(=O)c1c(C)n(C)c2ccc(O)c(CN3CCN(C)CC3)c12`?
MEX-5 binding: inactive; Yeast superoxide: inactive; LANA-H2B inh: inactive; MCL1-BIM inh: inactive; BCLXL inh: inactive; GLD-1 RNA inh: inactive

How did CS(=O)(=O)Oc1ccc2c(c1)O/C(=C\c1cccc([N+](=O)[O-])c1)C2=O do in these assays?
MEX-5 binding: inactive; Yeast superoxide: inactive; LANA-H2B inh: inactive

How did Cc1cccc(-n2c(O)c(C=Nc3cccc(O)c3)c3ccccc3c2=O)n1 do in these assays?
MEX-5 binding: inactive; Yeast superoxide: inactive; LANA-H2B inh: inactive; MCL1-BIM inh: inactive; BCLXL inh: inactive; GLD-1 RNA inh: inactive

What do the screens show for `Cc1cccc(-n2c(O)c(C=Nc3ccc4c(c3)OCO4)c3ccccc3c2=O)n1`?
MEX-5 binding: -36; Yeast superoxide: inactive; LANA-H2B inh: inactive; MCL1-BIM inh: 40; BCLXL inh: inactive; GLD-1 RNA inh: inactive; BCLXL inh confirm: inactive; MCL1 inh confirm: inactive

What do the screens show for `CC(C)C1COC(c2cccn2Cc2ccccc2Cl)=N1` (stereo unspecified)?
MEX-5 binding: inactive; Yeast superoxide: inactive; LANA-H2B inh: 19.6; MCL1-BIM inh: inactive; BCLXL inh: inactive; GLD-1 RNA inh: inactive

How did O=c1c(-c2ccc([N+](=O)[O-])cc2)coc2c(O)c(O)ccc12 do in these assays?
MEX-5 binding: inactive; Yeast superoxide: inactive; LANA-H2B inh: inactive; MCL1-BIM inh: 45; BCLXL inh: inactive; GLD-1 RNA inh: inactive; BCLXL inh confirm: 43; MCL1 inh confirm: 63

Results for CC[C@]12c3[nH]c4ccc(Cl)cc4c3CCN1C(=O)[C@@H](CC(=O)NCCC1=CCCCC1)C[C@@H]2C(=O)N1CCN(C(=O)c2ccco2)CC1 ?
Yeast superoxide: inactive

Source: PubChem
